According to PubChem BioAssay (Tox21):
Results filed as inconclusive are left out. More than one record can exist for a structure, and the calls need not agree. Activity calls are given as the source filed them. Unless noted, calls follow the shape of the dose curve; as a rule, active = well fitted curve in the direction sought with a large enough effect in the repeat runs; inconclusive = weak or mixed curves; inactive = no such curve, though single readings can be large; an effect the other way counts as inactive or inconclusive.

Key:
[1] = qHTS assay to identify small molecule antagonists of the glucocorticoid receptor (GR) signaling pathway - cell viability counter screen (AID 720693); also: nearly all actives have a fitted effect of over 55% in size
[2] = qHTS assay for identifying genotoxic compounds that show differential cytotoxicity against isogenic chicken DT40 cell lines with known DNA damage response pathways - wild type cell line (AID 743012); also: nearly all actives have a fitted effect of over 60% in size; also: potency is read from the fitted curve at half-maximal effect
Method in brief: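 CellTiter-Glo luminescence readout of viability in wild type DT40 cells after 40 h compound exposure at 37 C/5% CO2; 300 cells/well; reagent incubated 30 min at room temperature before reading.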

[3] = qHTS assay for identifying genotoxic compounds that show differential cytotoxicity against isogenic chicken DT40 cell lines with known DNA damage response pathways - Rev3 mutant cell line (AID 743014); also: nearly all actives have a fitted effect of over 55% in size; also: potency is read from the fitted curve at half-maximal effect
[4] = qHTS assay for identifying genotoxic compounds that show differential cytotoxicity against isogenic chicken DT40 cell lines with known DNA damage response pathways - Rad54/Ku70 mutant cell line (AID 743015); also: nearly all actives have a fitted effect of over 60% in size; also: potency is read from the fitted curve at half-maximal effect
[5] = qHTS assay to identify small molecule antagonists of the androgen receptor (AR) signaling pathway - cell viability counter screen (AID 743033; also: nearly all actives have a fitted effect of over 45% in size)
[6] = qHTS assay to identify small molecule antagonists of the androgen receptor (AR) signaling pathway using the MDA cell line - cell viability counter screen (AID 743041; also: nearly all actives have a fitted effect of over 45% in size)
Method in brief: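 Viability read by CellTiter-Fluor fluorescence in the same wells as the antagonist screen, added after 15.5 h of a 16 h, 37C exposure. Human breast carcinoma MDA-kb2 AR-luc cells, compounds co-dosed with agonist R1881.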

[7] = qHTS assay to identify small molecule antagonists of the thyroid receptor (TR) signaling pathway - cell viability counter screen (AID 743064); also: nearly all actives have a fitted effect of over 50% in size; also: potency is read from the fitted curve at half-maximal effect
Method in brief: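 In rat pituitary GH3.TRE-Luc reporter cells co-exposed to compound and 1 nM T3 for 23.5 h, cytotoxicity was assessed with CellTiter-Fluor in the same wells, read by fluorescence.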

[8] = qHTS assay to identify small molecule antagonists of the thyroid receptor (TR) signaling pathway (AID 743065); also: nearly all actives have a fitted effect of over 55% in size; also: potency is read from the fitted curve at half-maximal effect
Method in brief: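 Antagonism measured as loss of luciferase signal in GH3 cells stably carrying a TRE-luciferase reporter, co-treated with compound and T3 (1 nM final) for 23.5 h at 37 C. Viability was read in the same well by CellTiter-Fluor.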

[9] = system: thyroid hormone receptor (rat, GH3 cells); assay: qHTS assay to identify small molecule agonists of the thyroid receptor (TR) signaling pathway (AID 743066; calls by dose curve)
[10] = molecular target: Estrogen receptor (Homo sapiens) (UniProt P03372); assay: qHTS assay to identify small molecule antagonists of the estrogen receptor alpha (ER-alpha) signaling pathway (AID 743069; active = well fitted curve in the direction sought with a large enough effect in the signal ratio in the repeat runs, not every such curve was filed as active; the % refers to the signal ratio)
Method in brief: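 Antagonist mode: compounds in DMSO were co-added with 17beta-estradiol to ER-alpha-bla HEK293 cells (2% charcoal-stripped serum) and left 18 h at 37C. Reporter inhibition was measured as FRET fluorescence after 2 h LiveBLAzer substrate at room temperature.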

[11] = qHTS assay to identify small molecule antagonists of the estrogen receptor alpha (ER-alpha) signaling pathway - cell viability counter screen (AID 743074; calls by dose curve;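 also: HEK293 cells carrying ER-alpha-UAS-bla reporter stimulated with 17beta-estradiol; nearly all actives have a fitted effect of over 45% in size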)
[12] = molecular target: Estrogen receptor (Homo sapiens) (UniProt P03372); assay: qHTS assay to identify small molecule agonists of the estrogen receptor alpha (ER-alpha) signaling pathway (AID 743075; calls by dose curve;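 also: HEK293 GripTite cells with ER-alpha and UAS-driven beta-lactamase reporter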)
[13] = molecular target: Estrogen receptor (Homo sapiens) (UniProt P03372); assay: qHTS assay to identify small molecule agonists of the estrogen receptor alpha (ER-alpha) signaling pathway using the BG1 cell line (AID 743079); also: nearly all actives have a fitted effect of over 20% in size; also: potency is read from the fitted curve at half-maximal effect
[14] = qHTS assay to identify small molecule antagonists of the estrogen receptor alpha (ER-alpha) signaling pathway using the BG1 cell line (AID 743080; calls by dose curve;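 also: BG1 cells stimulated with 17beta-estradiol alongside compound; series mostly up to about 70 µM; nearly all actives have a fitted effect of over 25% in size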)
Method in brief: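 Luminescence from a 4×ERE-luciferase reporter in BG1-Luc-4E2 cells served as read-out. Cells, pre-cultured 5 days in stripped-serum phenol-red-free medium, were exposed to compound with 17beta-estradiol co-stimulation for 21.5 h at 37 C.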

[15] = qHTS assay to identify small molecule antagonists of the estrogen receptor alpha (ER-alpha) signaling pathway using the BG1 cell line - cell viability counter screen (AID 743081);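 also: compound given together with 17beta-estradiol as the ER stimulus; series mostly up to about 70 µM; nearly all actives have a fitted effect of over 45% in size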
Aromatase (Homo sapiens) = Aromatase (Homo sapiens) (UniProt P11511); assay: qHTS assay to identify aromatase inhibitors (AID 743083); also: series mostly up to about 70 µM; nearly all actives have a fitted effect of over 55% in size
[16] = qHTS assay to identify aromatase inhibitors - cell viability counter screen (AID 743084)
[17] = molecular target: Androgen receptor (Homo sapiens) (UniProt P10275); assay: qHTS assay to identify small molecule antagonists of the androgen receptor (AR) signaling pathway (AID 743035; active = well fitted inhibition curve with a large enough effect in the signal ratio in the repeat runs, not every such curve was filed as active; the % refers to the signal ratio)
Method in brief: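 AR-bla HEK293 reporter cells; 4 h settle at 37C/5% CO2; compound + R1881 agonist, 16 h at 37C; LiveBLAzer B/G FRET substrate 2 h RT; fluorescence intensity read. qHTS format.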

[18] = molecular target: Androgen receptor (Homo sapiens) (UniProt P10275); assay: qHTS assay to identify small molecule agonists of the androgen receptor (AR) signaling pathway (AID 743036; active = well fitted activation curve with a large enough effect in the signal ratio in the repeat runs, with a control signal flat, not every such curve was filed as active; the % refers to the signal ratio)
Method in brief: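 Cell-based FRET reporter assay: HEK293 line with a UAS-beta-lactamase construct, compounds added in DMSO, 16 h exposure at 37C, then 2 h substrate step at room temperature and fluorescence intensity read.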

[19] = molecular target: Androgen receptor (Homo sapiens) (UniProt P10275); assay: qHTS assay to identify small molecule agonists of the androgen receptor (AR) signaling pathway using the MDA cell line (AID 743040; also: nearly all actives have a fitted effect of over 20% in size)
Method in brief: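 Luciferase agonist assay: 16 h compound exposure at 37C without CO2 in MDA-kb2 AR-luc cells, whose MMTV promoter responds to both AR and GR. Luminescence measured after 30 min room-temperature incubation with ONE-Glo.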

Measured: Potency

Chain of Androgen receptor (Homo sapiens) (P10275 whole entry, looked up): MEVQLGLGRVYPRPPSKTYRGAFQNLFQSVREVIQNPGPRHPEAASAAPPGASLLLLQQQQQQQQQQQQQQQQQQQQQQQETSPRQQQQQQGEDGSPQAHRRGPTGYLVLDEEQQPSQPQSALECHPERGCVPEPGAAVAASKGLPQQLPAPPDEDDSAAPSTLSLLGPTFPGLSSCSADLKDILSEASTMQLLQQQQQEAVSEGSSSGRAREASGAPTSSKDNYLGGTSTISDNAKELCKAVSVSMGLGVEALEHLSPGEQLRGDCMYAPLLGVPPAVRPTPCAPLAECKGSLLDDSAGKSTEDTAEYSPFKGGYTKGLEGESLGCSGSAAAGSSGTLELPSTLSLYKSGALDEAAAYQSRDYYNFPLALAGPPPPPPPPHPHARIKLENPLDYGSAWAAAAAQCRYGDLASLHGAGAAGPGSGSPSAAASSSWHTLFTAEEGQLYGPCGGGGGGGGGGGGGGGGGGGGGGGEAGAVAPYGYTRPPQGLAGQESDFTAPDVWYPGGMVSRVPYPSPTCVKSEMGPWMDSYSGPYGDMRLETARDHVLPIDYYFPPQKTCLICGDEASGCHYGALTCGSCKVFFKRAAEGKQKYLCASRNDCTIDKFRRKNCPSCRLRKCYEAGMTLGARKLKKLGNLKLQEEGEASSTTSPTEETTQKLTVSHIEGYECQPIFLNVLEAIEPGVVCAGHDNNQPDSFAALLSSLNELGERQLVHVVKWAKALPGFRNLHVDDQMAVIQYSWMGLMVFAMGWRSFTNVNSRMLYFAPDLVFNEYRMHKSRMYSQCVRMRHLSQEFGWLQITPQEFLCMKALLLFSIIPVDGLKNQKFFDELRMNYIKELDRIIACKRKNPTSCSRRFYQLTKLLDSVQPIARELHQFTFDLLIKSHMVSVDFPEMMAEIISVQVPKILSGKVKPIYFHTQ
Chain of Estrogen receptor (Homo sapiens) (P03372 whole entry, looked up): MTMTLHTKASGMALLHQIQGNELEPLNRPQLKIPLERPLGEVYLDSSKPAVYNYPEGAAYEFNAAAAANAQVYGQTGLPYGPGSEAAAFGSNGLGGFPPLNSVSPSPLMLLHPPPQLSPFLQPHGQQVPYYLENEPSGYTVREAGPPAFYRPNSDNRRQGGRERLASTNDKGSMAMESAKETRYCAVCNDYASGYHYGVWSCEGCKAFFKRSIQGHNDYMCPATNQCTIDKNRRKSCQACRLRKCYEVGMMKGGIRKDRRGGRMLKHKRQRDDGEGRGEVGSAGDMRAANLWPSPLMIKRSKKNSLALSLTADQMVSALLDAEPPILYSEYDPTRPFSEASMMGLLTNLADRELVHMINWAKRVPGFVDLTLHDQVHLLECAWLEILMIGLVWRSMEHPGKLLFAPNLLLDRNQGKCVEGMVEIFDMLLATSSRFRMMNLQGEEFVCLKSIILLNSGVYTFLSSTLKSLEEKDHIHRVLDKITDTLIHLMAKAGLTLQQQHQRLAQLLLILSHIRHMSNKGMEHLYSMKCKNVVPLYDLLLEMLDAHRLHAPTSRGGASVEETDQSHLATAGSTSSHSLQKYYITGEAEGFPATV
Chain of Aromatase (Homo sapiens) (P11511 whole entry, looked up): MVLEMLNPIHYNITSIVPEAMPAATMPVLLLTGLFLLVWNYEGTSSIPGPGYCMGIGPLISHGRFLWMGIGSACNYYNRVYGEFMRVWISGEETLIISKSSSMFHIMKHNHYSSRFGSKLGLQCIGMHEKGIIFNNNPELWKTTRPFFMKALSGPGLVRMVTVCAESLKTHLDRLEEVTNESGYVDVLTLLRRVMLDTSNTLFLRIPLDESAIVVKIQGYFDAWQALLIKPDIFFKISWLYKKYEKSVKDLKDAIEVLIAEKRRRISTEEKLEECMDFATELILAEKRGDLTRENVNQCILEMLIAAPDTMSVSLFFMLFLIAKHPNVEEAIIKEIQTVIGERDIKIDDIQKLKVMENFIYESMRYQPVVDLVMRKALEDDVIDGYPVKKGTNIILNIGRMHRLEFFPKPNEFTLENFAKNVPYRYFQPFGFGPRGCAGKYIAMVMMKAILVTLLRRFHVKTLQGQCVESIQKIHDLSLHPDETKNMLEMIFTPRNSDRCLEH

COc1nc(N)nc2nc[nH]c12
inactive: [1] | [2] | [3] | [4] | [5] | [6] | [7] | [8] | [9] | [10] | [11] | [12] | [13] | [14] | [15] | Aromatase (Homo sapiens) | [16]

CC1(C)Cc2cccc(N)c2O1
inactive: [1] | [2] | [3] | [4] | [5] | [7] | [8] | [9] | [10] | [11] | [12] | [13] | [14] | [15] | Aromatase (Homo sapiens) | [16]

CC(S)C(C)S (stereo not drawn)
inactive: [1] | [2] | [3] | [4] | [17] | [18] | [19] | [6] | [7] | [8] | [9] | [10] | [11] | [12] | [13] | [14] | [15] | Aromatase (Homo sapiens) | [16]

CC(N)CCCC(C)(C)O (stereo not drawn)
inactive: [1] | [2] | [3] | [4] | [5] | [6] | [7] | [8] | [9] | [11] | [15] | Aromatase (Homo sapiens) | [16]

O=C(CN1CCNCC1)NC1CCCCC1
inactive: [1] | [2] | [3] | [4] | [5] | [6] | [7] | [10] | [11] | [12] | [13] | [14] | [15] | Aromatase (Homo sapiens) | [16]

CCCC(=O)OC/C=C(\C)CCC=C(C)C
inactive: [1] | [2] | [3] | [4] | [5] | [8] | [9] | [10] | [11] | [12] | [13] | [14] | Aromatase (Homo sapiens) | [16]

CCOc1cccc(N)c1
inactive: [1] | [2] | [3] | [4] | [5] | [7] | [8] | [9] | [10] | [11] | [12] | [13] | [14] | [15] | Aromatase (Homo sapiens) | [16]

N#Cc1cscn1
inactive: [1] | [2] | [3] | [4] | [5] | [6] | [7] | [8] | [9] | [15] | Aromatase (Homo sapiens) | [16]

C[C@]12CCC(=O)C=C1CC[C@H]1[C@@H]3CC[C@](O)(C(=O)CO)[C@@]3(C)C[C@H](O)[C@@]12F
inactive: [1] | [5] | [7] | [8] | [9] | [11] | [12] | [15] | Aromatase (Homo sapiens) | [16]
4.73 µM (active) and inactive: [13]
active: [2] 23.7 µM | [3] 11.9 µM | [4] 21.1 µM

Cc1c(N)cccc1Cl
inactive: [1] | [2] | [3] | [4] | [5] | [7] | [8] | [9] | [10] | [12] | [14] | [15] | Aromatase (Homo sapiens) | [16]

CNCCS(=O)(=O)O
inactive: [1] | [2] | [3] | [4] | [5] | [6] | [7] | [8] | [9] | [11] | [15] | Aromatase (Homo sapiens) | [16]

C=CC(=O)CCCCC
inactive: [1] | [2] | [3] | [4] | [5] | [6] | [7] | [8] | [9] | [15] | Aromatase (Homo sapiens) | [16]

CN1C[C@@H]2C[C@H]1CN2c1cc2c(cc1F)c(=O)c(C(=O)O)cn2C1CC1
active: [2] 7.5 µM | [3] 9.44 µM | [4] 11.9 µM
inactive: [1] | [5] | [7] | [8] | [9] | [11] | [12] | [13] | [14] | [15] | Aromatase (Homo sapiens) | [16]

C=CCCCCCCCC
inactive: [1] | [2] | [3] | [4] | [5] | [6] | [7] | [8] | [9] | [11] | [15] | Aromatase (Homo sapiens) | [16]

CN(C)CCCCl
inactive: [1] | [2] | [3] | [4] | [5] | [7] | [8] | [9] | [10] | [11] | [12] | [14] | [15] | Aromatase (Homo sapiens) | [16]

O=C(O)CSCC(=O)NC1CCSC1=O (stereo not drawn)
inactive: [1] | [2] | [3] | [4] | [18] | [19] | [6] | [7] | [8] | [9] | [11] | [15] | Aromatase (Homo sapiens) | [16]

CCCCCc1cccc(=O)o1
inactive: [1] | [2] | [3] | [4] | [6] | [7] | [8] | [9] | [10] | [11] | [12] | [13] | [14] | [15] | Aromatase (Homo sapiens) | [16]

CC1(C)CC(OC(=O)CCCCCCCCC(=O)OC2CC(C)(C)NC(C)(C)C2)CC(C)(C)N1
active: [7] 2.96 µM | [8] 5.91 µM
inactive: [1] | [2] | [3] | [4] | [5] | [9] | [10] | [12] | [13] | [14] | [15] | Aromatase (Homo sapiens) | [16]
